Data on 13 compounds can be found in ChEMBL document CHEMBL3433997, “St. Jude Leishmania screening dataset” (2016).

Each structure is given as a SMILES string.

For orientation: inhibition means the change of the read-out against control, counted positive when it falls.

The assay deals with Hexose transporter 1 (Plasmodium falciparum) (UniProt O97467). The experiment in a line: ST_JUDE_LEISH: Cytotoxicity at 2uM final concentration against transgenic Leishmania Mexicana promastigotes LmPfHT that are glucose transport deficient and complemented with the Plasmodium falciparum hexose transporter. Activity is measured by DNA content using SYBR green in vitro. Format: functional.
Regarding `CC(CN1CCN(C)CC1)C(=O)Nc1ccc(-c2csc(-c3nc4ccccc4[nH]3)c2)cc1` (stereo not drawn), the inhibition was 5.18%. For `O=C(CCc1c[nH]cn1)Nc1cccc(-c2cccc(-c3nc4cc(C(F)(F)F)ccc4[nH]3)c2)c1`, the inhibition came out at 0.58%. Then `c1cncc(Oc2ccc(Nc3ccnc4cc(-c5cccc(CNCCN6CCOCC6)c5)ccc34)cc2)c1`, with -1.57%; and `NC1CCN(Cc2ccc(-c3cccc(-c4nc5cc(F)ccc5[nH]4)c3)cc2)C1` (stereo not drawn), with 14.7%.

As for `Cc1cc(-c2cccc(CNC3CCN(C)CC3)c2)ccc1S(=O)(=O)NCCc1ccccn1`, the inhibition is -0.31%. With `COc1cc2nc(N3CCN(C(=O)c4ccc(N(C(=O)OC(C)(C)C)C(=O)OC(C)(C)C)cc4)CC3)nc(N)c2cc1OC`, the inhibition was -0.06%. Consider `CC(C)(C)c1ccc(OCCCON2C(=N)N=C(N)NC2(C)C)c(C(C)(C)C)c1`, for which the inhibition worked out at 0.14%. In the case of `COc1ccccc1NC(=O)Nc1ccc(-c2ccc(-c3nc4cc(C(F)(F)F)ccc4[nH]3)cc2)cc1`, the inhibition came to 4.25%. In the case of `COc1ccc(-c2cccc(CNC3CCN(C)CC3)c2)cc1S(=O)(=O)NCc1ccccc1`, the inhibition was 4.06%.

Regarding `O=C(NCCc1ccc(Cl)c(Cl)c1)[C@@H]1CCCN1C(=O)c1ccc(O)c(-c2ccc(Cl)c(Cl)c2)c1`, the inhibition is -0.69%. Then `O=C(Nc1ccc(OC2CCN(Cc3ccc(F)cc3)CC2)c(Cl)c1)c1ccsc1`, with 2.64%; and `CCCN(CCC)S(=O)(=O)c1ccc(C(=O)Nc2nc3ccc(-c4cc(=O)[nH]c(Nc5ccccc5Cl)n4)cc3[nH]2)cc1`, with 5.1%; and `COc1ccccc1CCNC(=O)c1cc(Br)cc(N2CCN(c3ccncc3)CC2)c1`, with 2.75%.
